Screen size: about 220,000 compounds; about 830 (0.38%) were called active.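 The calls were made as follows: active = compound inhibiting the enzyme by more than half at any dose during confirmatory dose-response retesting; inconclusive = strong single-dose inhibitors picked by rank but not retested; inactive = the rest.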 The list is a sample of the results. Entries with a potency or affinity are not part of this list.

The target in this test is Leucine aminopeptidase (Plasmodium falciparum (isolate 3D7)) (UniProt Q8IL11). Put plainly: P. falciparum M17LAP inhibitors, primary screen, biochemical, fluorogenic H-Leu-NHMec substrate, 1536-well (AID 1619).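 Also: plate controls were full reaction with DMSO carrier for no effect and no enzyme background for full effect.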 To be noted: recombinant M17LAP, H-Leu-NHMec fluorogenic kinetic assay; at 30 µM; active compounds read high.
Sequence of Leucine aminopeptidase (Plasmodium falciparum (isolate 3D7)) (Q8IL11 whole entry, looked up): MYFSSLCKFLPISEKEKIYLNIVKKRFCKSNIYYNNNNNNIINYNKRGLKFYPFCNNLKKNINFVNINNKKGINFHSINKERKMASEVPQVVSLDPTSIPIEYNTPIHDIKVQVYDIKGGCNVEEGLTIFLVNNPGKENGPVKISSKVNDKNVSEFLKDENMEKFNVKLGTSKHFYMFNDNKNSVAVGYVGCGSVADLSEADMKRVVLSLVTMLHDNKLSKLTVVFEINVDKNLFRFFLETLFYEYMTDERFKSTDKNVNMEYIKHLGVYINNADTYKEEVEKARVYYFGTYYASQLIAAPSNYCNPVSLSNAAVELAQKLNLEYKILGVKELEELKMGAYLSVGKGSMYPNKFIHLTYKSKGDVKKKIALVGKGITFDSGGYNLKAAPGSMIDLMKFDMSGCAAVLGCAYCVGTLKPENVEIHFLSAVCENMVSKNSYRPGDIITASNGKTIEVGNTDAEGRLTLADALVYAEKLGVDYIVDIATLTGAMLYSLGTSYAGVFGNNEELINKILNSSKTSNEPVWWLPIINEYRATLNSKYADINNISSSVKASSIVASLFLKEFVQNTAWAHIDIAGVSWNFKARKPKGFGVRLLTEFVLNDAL
For `N#Cc1c(NC(=O)CSC2=NCCS2)sc2c1CCCC2`, the inhibition (in general, the change of the read-out against control, counted positive when it falls) was 19.2% (inactive). Next, `Cc1csc(SCC(=O)Nc2sccc2C#N)n1`: 0.5% (inactive); `Cc1nnc(SCC(=O)Nc2sc3c(c2C#N)CCCC3)[nH]c1=O`: 52.5% (inactive); `Cc1ccnc(SCC(=O)Nc2sc3c(c2C#N)CCCC3)n1`: 2.01% (inactive). The result for `N#Cc1c(NC(=O)CSc2nc(N)cc(=O)[nH]2)sc2c1CCCCCC2` reads 4.49% (inactive); that for `Cn1cnnc1SCC(=O)Nc1sc2c(c1C#N)CCCCC2`, 11.7% (inactive); that for `N#Cc1c(NC(=O)CSc2ncn(-c3ccccc3)n2)sc2c1CCCC2`, 9.47% (inactive). The result for `Cn1cnnc1SCC(=O)Nc1sccc1C#N` reads -7.3% (inactive). In the case of `O=C1CC(C(=O)NCc2ccccc2)C2(CCCC2)O1` (configuration not stated), the inhibition was -0.86% (inactive). The result for `COc1ccc(C2C(C(=O)N3CCCCC3)c3ccccc3C(=O)N2C)cc1` (configuration not stated) reads -0.86% (inactive). Next, `CCOC(=O)c1sc(NC(=O)CSc2nc(C)cc(C)n2)c(C#N)c1C`: -1.79% (inactive); `CCOC(=O)c1sc(NC(=O)CSc2nc(C)cc(C)c2C#N)c(C#N)c1C`: -17.4% (inactive); `Cc1ccc(OCC(=O)OC2CCS(=O)(=O)C2)cc1` (configuration not stated): 1.23% (inactive).

`CN(C)c1ccc2c(=O)[nH][nH]c(=O)c2c1`: the inhibition was 5.67% (inactive). The result for `CN1C(=O)c2ccc(N3CCCC3)cc2C1=O` reads 22.5% (inactive); that for `O=C(Nc1ccc(Br)cc1Cl)NC1CC1`, -4.66% (inactive). Next, `CC(CCc1ccccc1)NC(=O)c1cccs1` (configuration not stated): -2.09% (inactive); `Cc1ccc2c(CC(=O)N3CCN(S(=O)(=O)c4ccc5c(c4)OCCO5)CC3)coc2c1`: -3.86% (inactive). Next, `Cc1ccccc1/C=N/NC(=O)Cn1nnc(N)n1`: -9.27% (inactive); `COc1ccc2sc(N(CCN(C)C)C(=O)/C=C/c3cccs3)nc2c1`: 1.07% (inactive). Consider `CC1=NN(C(=O)CSCc2ccccc2)C(O)(c2ccc(F)cc2)C1` (configuration not stated), for which the inhibition is 6.76% (inactive).

In the case of `CCOC(=O)c1c(NC(=O)C2C3CCC(O3)C2C(=O)O)sc2c1CCCC2` (configuration not stated), the inhibition was 14.3% (inactive).

Consider `COC(=O)c1c(NC(=O)C2CC2)sc2c1CCCC2`, for which the inhibition was -6.73% (inactive). Next, `CCOC(=O)c1c(NC(=O)C2CCCCC2C(=O)O)sc2c1CCCCC2` (configuration not stated): 33.7% (inactive); `COC(=O)c1c(NC(=O)C2C3CCC(C3)C2C(=O)O)sc2c1CCCCC2` (configuration not stated): 56.4% (inactive); `COc1ccc(NC(=S)N(CCN2CCOCC2)Cc2cc3cc4c(cc3[nH]c2=O)OCCO4)cc1`: 10.8% (inactive). Next, `Cc1ccccc1Nc1nnc(SCC(=O)NCc2ccco2)s1`: 45.1% (inactive); `Cc1nnc(SCC(=O)NC(=O)NCc2ccco2)s1`: -1.14% (inactive). Consider `CCOc1ccc(S(=O)(=O)c2c(C(=O)c3ccccc3)cnc3cc4c(cc23)OCCO4)cc1`, for which the inhibition is 1.82% (inactive). The result for `O=C(CCS(=O)(=O)Cc1ccccc1F)N1CCc2ccccc2C1` reads 6.01% (inactive); that for `COc1ccccc1N1CCN(c2ccc(N3C(=O)CCC3=O)cc2[N+](=O)[O-])CC1`, -4.52% (inactive); that for `COc1ccc(OCC#CCN2CC(C)OC(C)C2)cc1` (configuration not stated), -3.27% (inactive). The result for `Nc1nonc1C(=O)N/N=C/c1ccc(-c2cccc(C(=O)O)c2)o1` reads 30.2% (inactive). `O=C(N/N=C/c1ccc(-c2ccc([N+](=O)[O-])cc2)o1)c1cccnc1`: the inhibition is 4.87% (inactive). Next, `CC(C)(C)c1ccc2c(c1)OC(C(=O)N/N=C\c1ccc(-c3cccc(C(=O)O)c3)o1)CO2` (configuration not stated): 7.12% (inactive). Next, `O=C(N/N=C\c1ccc(-c2ccc([N+](=O)[O-])cc2)o1)C1COc2ccccc2O1` (configuration not stated): 1.94% (inactive); `CCOP(C)(=O)C1(C(=O)OCc2ccccc2)CC1` (configuration not stated): -6.01% (inactive).

As for `COc1cccc(CNc2ccc([N+](=O)[O-])cc2C)c1`, the inhibition is 6.82% (inactive). The result for `O=C1/C(=C/c2ccc(N3CCCC3)cc2)NC(=S)N1C1CC1` reads -10.7% (inactive). Turning to `CC(C)CN1C(=O)/C(=C/c2cccs2)NC1=S`, the inhibition was 35.9% (inactive). With `O=C(CC1C(=O)NCCN1C(=O)c1ccc(F)cc1)OCc1ccccc1` (configuration not stated), the inhibition is -6.93% (inactive).

Regarding `Cc1ccc(CNC(=O)CN2CCCC(C)C2)cc1` (configuration not stated), the inhibition is 8.72% (inactive). Next, `Cc1[nH]nc2c1C(c1ccoc1)C(C#N)=C(N)O2` (configuration not stated): 21.9% (inactive). Next, `COc1cc(-c2[nH]nc3c2C(c2ccoc2)C(C#N)=C(N)O3)cc(OC)c1OC` (configuration not stated): 24% (inactive); `COc1cccc(-c2[nH]nc3c2C(c2ccsc2)C(C#N)=C(N)O3)c1` (configuration not stated): 35.3% (inactive); `COc1ccc(-c2[nH]nc3c2C(c2ccoc2)C(C#N)=C(N)O3)cc1` (configuration not stated): 27.9% (inactive).

Turning to `O=C(Nc1nnc(-c2ccccn2)o1)c1ccc(Br)cc1`, the inhibition is 8.43% (inactive). The result for `COCC(C)NC(=O)c1cc2cccc([N+](=O)[O-])c2[nH]1` (configuration not stated) reads 11.6% (inactive); that for `NC(=O)N[C@@H](Cc1c[nH]c2ccccc12)C(=O)OCC(=O)N1CCCCC1`, -0.49% (inactive); that for `O=C(O/N=C(\c1ccccc1)c1ccncc1)c1ccccc1Cl`, 3.91% (inactive). Next, `CC(C)Cn1c2ccccc2c2cc(C(=O)O)ccc21`: 1.66% (inactive). The result for `COc1ccc(-c2nc(N)n[nH]2)cc1` reads 2.51% (inactive). As for `COc1ccc(-c2csc(N)n2)cc1`, the inhibition is -1.01% (inactive). For the molecule `Cc1ccc(S(=O)(=O)/N=C(\c2ccccc2)N(C)S(=O)(=O)c2ccc(C)cc2)cc1`, the inhibition was -10.3% (inactive).

Regarding `Cc1cccc(NC(=O)C2CCN(c3nc(C)cc(C)n3)CC2)c1`, the inhibition is 35.1% (inactive). Next, `Cc1cc(C)cc(NC(=O)C2CCCN(c3nc(C)cc(C)n3)C2)c1` (configuration not stated): -13.6% (inactive). Next, `Cc1cc(C(F)(F)F)nn1CC(=O)NNC(=S)Nc1cccc(Cl)c1`: 9.62% (inactive); `CC1CCC/C(=N\NC(=S)NCc2ccccc2)C1` (configuration not stated): 9.29% (inactive). Next, `CCCCOc1ncnc2c1[nH]c1ccc(OC)cc12`: -0.91% (inactive).

As to `COCCOc1cc2ncnc(N3CCC(C(=O)O)CC3)c2cc1OCCOC`, the inhibition was 5.32% (inactive).

`Cc1cc(/C=C(/C#N)c2nc3ccccc3[nH]2)c(C)n1-c1cccc([N+](=O)[O-])c1`: the inhibition is -7.34% (inactive). The result for `Cc1cc(/C=C(/C#N)c2nc3ccccc3[nH]2)c(C)n1-c1ccccc1C(=O)O` reads 23% (inactive).

For the origin of these results see PubChem BioAssay AID1619 (SRMLSC, 2009).
